Consider 67 molecules from PubChem BioAssay AID1063 (University of Pittsburgh Molecular Library Screening Center, 2008).

Hit rate of the full screen: of about 200,000 compounds, about 18,000 (9%) were called active. Cut-off read from the data, not from the text of the source: active = inhibition above about 50%; inactive = the rest. The entries come from a sample that favours actives as a whole.

This assay in a line: Leishmania major promastigote growth inhibition, primary screen (AID 1063).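 Note: promastigotes grown with compound for 44 hours at 28 °C.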 The note with it: Leishmania major promastigotes, resazurin fluorescence viability; at 10 µM; hits give high values. Background: The colour change of resazurin is a common sign of viable cells or microbes.
For orientation: inhibition means the relative decrease from the control value, in per cent. Regarding `Cc1ccc(Nc2ccc(C(N)=O)cc2[N+](=O)[O-])cc1`, the inhibition was -4.3% (inactive). For `CCOc1cc(N2CCOCC2)c(OCC)cc1NC(=O)COc1cccc2cccnc12`, the inhibition was 100% (active). The same measure for `COc1ccccc1CN(C)c1nnnn1-c1ccccc1`: 6.46% (inactive); for `Nc1nc2n(n1)C(c1ccco1)CC(c1ccc(Cl)c(Cl)c1)N2` (configuration not stated): -1.56% (inactive). For the molecule `CCOC(=O)c1ccc(N/C(=N/S(=O)(=O)c2ccccc2)c2ccccc2)cc1`, the inhibition was 61.3% (active). Turning to `CN(C)CCCNC(=O)c1ccc2[nH]c3ccccc3c2c1`, the inhibition was 13% (inactive). Turning to `O=S(=O)(NC1CC1)c1ccc2c3c(cccc13)CC2`, the inhibition is 3.72% (inactive). On to `CCOc1ccccc1-n1c(SCC(=O)NCc2ccco2)nnc1-c1ccncc1`, for which the inhibition is 67.1% (active). For the molecule `O=C1CN(C(=O)CN2C(=O)NC3(CCCCC3)C2=O)c2ccccc2N1`, the inhibition is -5.28% (inactive). The same measure for `Cc1noc(C)c1COc1ccc2ccc(=O)oc2c1`: -4.27% (inactive). Next, `COC(=O)c1ccc(NC(=O)CSc2nnc(-c3ccncc3)n2C)cc1`: 5.08% (inactive). Next, `c1ccc(-n2nnnc2-c2cccnc2)cc1`: -7.89% (inactive); `CC(=O)Nc1cccc([N+](=O)[O-])c1`: -0.87% (inactive); `O=C(COc1ccccc1Cl)Nc1ccc(C(=O)c2ccc(C(=O)O)cc2)cc1`: 0.1% (inactive). In the case of `Cc1ccc(-c2cc(C(=O)N/N=C/C=C/c3ccco3)c3ccccc3n2)cc1C`, the inhibition is 55.7% (active). Take `CCOC(=O)N/N=C/c1cccnc1`: the inhibition was 1.46% (inactive). Next, `CCOC(=O)CN(C)Cc1c[nH]c2ccccc12`: -1.3% (inactive); `COc1cccc(CNC(=O)CCC2CCCN(C(=O)c3ccoc3C)C2)c1` (configuration not stated): -4.54% (inactive).

Consider `O=C(/C=C/c1ccc(N2CCOCC2)cc1)c1ccccc1`, for which the inhibition is 13.2% (inactive). The same measure for `Cc1ccsc1C(=O)OCC(=O)c1cc(C)n(CC2CCCO2)c1C` (configuration not stated): -1.1% (inactive). Turning to `COc1ccc(-c2nnc3ccc(SCc4ccccc4)nn23)cc1`, the inhibition was -3.51% (inactive). Next, `CN(Cc1ccccc1)Cc1ccccc1F`: -3.21% (inactive). Take `COc1ccc(CCn2ccc(O)c(Cc3ccc(Cl)cc3Cl)c2=O)cc1OC`: the inhibition is 7.61% (inactive). The same measure for `O=C(CSc1cccc[n+]1[O-])c1ccc(Cl)cc1`: 1.35% (inactive); for `O=S(=O)(c1ccc(F)cc1)N1CCN(Cc2ccccc2C(F)(F)F)CC1`: 51.1% (active); for `Cc1nnc(NC(=O)/C=C/c2ccco2)s1`: 21.5% (inactive). Next, `O=C(NCCN1CCOCC1)c1c(F)c(F)c(F)c(F)c1F`: -4.01% (inactive). The same measure for `CN(Cc1nc2ccc(F)cc2[nH]1)Cc1nc(CC2CC2)no1`: -4.94% (inactive); for `COc1cccc(CNC(=O)CCC2CCCN(C(=O)c3cc(C)[nH]n3)C2)c1` (configuration not stated): -7.13% (inactive). On to `CCOC(=O)c1c(NC(=O)C2CCN(S(=O)(=O)c3ccc(Cl)cc3)CC2)sc2c1CCCC2`, for which the inhibition was 6.41% (inactive).

Consider `Cc1cc(OCCCC(=O)NCCN2C(=O)S/C(=C\c3cccnc3)C2=O)ccc1Cl`, for which the inhibition was 42.1% (inactive). Next, `COC(=O)c1ccc(N(CC(=O)NC2CCCC2)C(=O)CNC(=O)c2ccco2)cc1`: -5.36% (inactive); `CC(C)N(C)C(=O)CCc1nnc(CCc2c[nH]c3ccccc23)o1`: -3.38% (inactive). Next, `CC(=O)NCC(=O)N1CCCC(C(=O)c2ccc3c4c(cccc24)CC3)C1` (configuration not stated): 1.15% (inactive); `Cc1nn(C)c(Oc2ccccc2)c1[N+](=O)[O-]`: 6.23% (inactive); `Cc1ccc(S(=O)(=O)N(NC2=NS(=O)(=O)c3ccccc32)C(=O)c2ccccc2)cc1`: 53% (active). Next, `CC(C)CCN1CCN(Cc2ccc(C(F)(F)F)cc2)CC1CCO` (configuration not stated): 87.1% (active); `Cc1[nH]c2ccccc2c1C(=O)COC(=O)c1c(-c2ccccc2)noc1C`: 95.7% (active).

Regarding `Cn1cnnc1SCC(=O)Nc1ccc(N2CCOCC2)cc1`, the inhibition is -5.65% (inactive). Next, `O=C(NNC(=O)c1cc2c(s1)CCCC2)c1ccccc1`: 78.1% (active).

On to `COc1ccc(/C=C/C(=O)c2ccc(OC)cc2O)cc1`, for which the inhibition is 7.64% (inactive). Regarding `CCOC(=O)c1sc(NC(=O)CSc2nc(O)c(Cc3ccccc3)c(=O)[nH]2)nc1C`, the inhibition was -5.06% (inactive).

On to `CC(=O)N/C(=C/c1ccc(Cl)cc1)C(=O)NCCc1c[nH]c2ccccc12`, for which the inhibition was 92.8% (active).

In the case of `S=C(NCc1ccc(Cl)cc1)NC1CCCCC1`, the inhibition is 57.3% (active). As to `COc1ccccc1OCCNc1cc(N2CCOCC2)ccc1[N+](=O)[O-]`, the inhibition was 2.32% (inactive).

In the case of `CCCCCCCCc1c(O)nc(-n2[nH]c(C)c(CCO)c2=O)[nH]c1=O`, the inhibition was -4.27% (inactive).

On to `C=CCc1cccc2cc(C(=O)NC3CCCC3)c(=O)oc12`, for which the inhibition was 3.36% (inactive). `O=C(c1ccc2c(c1)OCO2)N1CCOCC1`: the inhibition is -6.99% (inactive).

`O=C(Nc1ccccc1C(=O)N1CCOCC1)c1ccc(CSc2ccccc2)cc1`: the inhibition is 15.2% (inactive).

Regarding `N=c1c2c(-c3ccccc3)c(-c3ccccc3)oc2ncn1Cc1ccco1`, the inhibition is 33.3% (inactive).

As to `Cc1cc(NC(=O)CN2C(=O)NC(CCc3ccccc3)C2=O)no1` (configuration not stated), the inhibition is 4.06% (inactive). With `CC1=C/C(=N\S(=O)(=O)c2ccccc2)C(C(C)C)=CC1=O`, the inhibition is -0.21% (inactive). Next, `COc1cccc(NC(=O)C(Sc2nnnn2C)c2ccccc2)c1` (configuration not stated): 10.5% (inactive); `COCCCNC(=O)C1CCC(CNS(=O)(=O)c2ccc(OC)cc2)CC1` (configuration not stated): -4.6% (inactive). The same measure for `COc1ccc(OC)c(CNC(=O)c2cc(=O)[nH]c3ccc(S(=O)(=O)N4CCCC4)cc23)c1`: -4.76% (inactive); for `CC(=O)c1ccc(-c2nnc(CCC(=O)N(C)Cc3cnc4ccccn34)o2)s1`: -0.67% (inactive); for `COc1ccc(CC(=O)NCc2nnc(SCC(=O)Nc3nccs3)n2C)cc1`: -3.12% (inactive). For the molecule `CN(C)c1ccc(Nc2c3c4c(cccc4n(C)c2=O)C(=O)c2ccccc2-3)cc1`, the inhibition was 59% (active). For the molecule `COCCn1c(SCC(=O)Nc2ccc3c(c2)CCC3)nc2ccccc2c1=O`, the inhibition is 59.6% (active).

As to `CCOC(=O)C1(Cc2cccc(OC)c2)CCN(C(C)CC(C)(C)O)CC1` (configuration not stated), the inhibition was -1.48% (inactive). Next, `COCCN(Cc1nc(-c2ccc(C(F)(F)F)cc2)no1)C(C)C`: 0.28% (inactive); `Cc1ccc(NC(=O)O/N=C/c2cccc([N+](=O)[O-])c2)cc1`: -3.19% (inactive). Turning to `CCOC(=O)Nc1sc(C(=O)N(C)C)c(C)c1C(=O)OCC`, the inhibition was 7.28% (inactive). For the molecule `O=C1COc2ccc(C(=O)COC(=O)C3CC(O)CN3S(=O)(=O)c3ccc(Cl)cc3)cc2N1` (configuration not stated), the inhibition was -7.23% (inactive).

As for `Cc1ccccc1OCCC(=O)OCC(=O)NC(C)c1ccccc1` (configuration not stated), the inhibition was 1.48% (inactive). The same measure for `COc1cc(NC(=S)N2CCCC(C)C2)cc(OC)c1OC` (configuration not stated): 4.64% (inactive); for `CCOc1cc(NC(=S)NCCCN(C)C)c(OCC)cc1NC(=O)C1CC1`: -0.62% (inactive).
